Only some compounds are listed: those with a hit (about 12% of all), similar ones and a draw of the others.
Sm TGR block – S. mansoni TGR enzyme inhibition; Q962Y6; Potency, µM (highest dose often 114 µM), usual class: inhibitors; purified TGR, DTNB reduction, TNB absorbance 405 nm; 360,000 compounds, 3% hits; further: nearly all actives have a fitted effect of over 60% in size
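Kinetic colorimetric format: TGR-catalysed, NADPH-driven DTNB reduction monitored via TNB absorbance. Enzyme dispensed at 20 nM; compound exposure 15 min at room temperature before reaction start.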
AmpC detergent – AmpC beta-lactamase inhibition with detergent present; P00811; AmpC hydrolysis of nitrocefin, absorbance 480 nm, 0.01% Triton; 370,000 compounds, 0.041% hits; Potency, µM (top dose mostly 114 µM), most hits filed as inhibitors; further: nearly all actives have a fitted effect of over 25% in size
Target sequence (P00811 whole entry, looked up): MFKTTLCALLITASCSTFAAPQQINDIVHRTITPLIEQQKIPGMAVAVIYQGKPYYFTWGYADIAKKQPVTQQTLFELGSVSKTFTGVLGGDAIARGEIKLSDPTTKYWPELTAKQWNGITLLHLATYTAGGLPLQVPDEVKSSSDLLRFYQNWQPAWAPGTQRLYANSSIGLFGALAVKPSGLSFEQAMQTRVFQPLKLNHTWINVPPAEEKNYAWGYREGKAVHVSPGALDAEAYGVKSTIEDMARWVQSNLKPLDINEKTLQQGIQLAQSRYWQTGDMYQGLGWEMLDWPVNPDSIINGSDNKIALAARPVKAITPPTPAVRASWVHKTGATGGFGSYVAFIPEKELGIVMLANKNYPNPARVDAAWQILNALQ
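20 mM phosphate pH 7.0 + 0.01% (detergent screen) or 0.0001% Triton X-100; 5.3 nM AmpC reagent; cpd preinc 15 min RT; nitrocefin (800 uM stock) to start; A480 q20 s × 4 min; Activity was normalised to no-enzyme and no-compound control wells.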
AmpC inh no detg – AmpC beta-lactamase inhibition without detergent | Potency, µM (series often up to 57.1 µM), most hits filed as inhibitors | AmpC nitrocefin hydrolysis, absorbance 480 nm, 0.0001% Triton | 330,000 compounds, 0.52% hits | P00811; further: nearly all actives have a fitted effect of over 20% in size
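AmpC (5.3 nM in the dispensed reagent) in 20 mM phosphate pH 7.0 with 0.01% (detergent screen) or 0.0001% Triton X-100 was preincubated with compounds for 15 min at room temperature. Nitrocefin was then added from an 800 uM solution, and hydrolysis was followed at 480 nm.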
SARS PLP yeast – inhibitors of SARS-CoV papain-like protease in yeast. S. cerevisiae expressing SARS-CoV PLpro, growth rescue. Potency, µM (top dose mostly 32.9 µM), usual class: activators. 330,000 compounds, 0.19% hits; calls by dose curve; further: nearly all actives have a fitted effect of over 55% in size
Pf growth 96h – P. falciparum growth inhibition at 96 hour, primary screen for plastid delayed-death inhibitors; Potency, µM (series often up to 28.7 µM), usual class: inhibitors; AID 504834; 320,000 compounds, 6.9% hits; P. falciparum luciferase reporter growth, 96 h
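P. falciparum expressing integrated firefly luciferase, in erythrocytes at 2% hematocrit, 0.05% parasitemia, incubated with compounds 96 h at 37 C, 5% CO2. Growth inhibition read as loss of luminescence; two-generation exposure targets delayed-death apicoplast inhibitors.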
Pf growth 48h – P. falciparum growth inhibition at 48 hours (one generation); P. falciparum luciferase growth in erythrocytes, 48 h; Potency, µM (doses to about 28.7 µM), usual class: inhibitors; 310,000 compounds, 5.9% hits; AID 504832
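Cell-based growth assay: transgenic P. falciparum expressing firefly luciferase, cultured in red cells within RPMI 1640 containing 0.5% w/v Albumax, 24 mM bicarbonate and gentamycin. A drop in luciferase activity indicates inhibition.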
Numbers stand for hits; i = inactive; ? = inconclusive; nt = no result given. Unless noted, the call rests on the fitted dose curve; in most records, active means well fitted curve in the direction sought with a large enough effect; inconclusive means small, poorly fitted or top-dose-only effect, or another doubt; inactive means no such curve, though single readings can be large; an effect the other way counts as inactive or inconclusive.

SMILES	Sm TGR block	AmpC detergent	AmpC inh no detg	SARS PLP yeast	Pf growth 96h	Pf growth 48h
O=C(N/N=C/c1ccc(O)c([N+](=O)[O-])c1)c1ccncc1	i	i	i	i	i	i
O=C(Nc1ccc(C2=NCCN2)cc1)c1ccc(C(=O)Nc2ccc(C3=NCCN3)cc2)c([N+](=O)[O-])c1	i	i	i	i	0.147µM	0.37µM
C/C=C\C(=O)Nc1cccc(C2=NOC3(C2)C[C@@H](C(N)=O)N(C(=O)c2ccccc2)C3)c1 (some centres undefined)	i	i	i	i	?	?
COC(=O)CCSc1nc2sc3c(c2c(=O)n1Cc1ccccc1)CCC(C(C)(C)C)C3 (centres undefined)	i	i	nt	nt	nt	nt
Oc1ccc(/C(Cc2ccc3ccccc3n2)=N\Nc2ccccc2)c(O)c1	25µM	i	i	i	?	?
COc1ccc(NC(=O)C/C(C)=N/NC(=O)C2CCCCC2)c([N+](=O)[O-])c1	i	i	i	i	10µM	i
CCOC(=O)N1CCC(NC(=O)c2cc(C(=O)Nc3ccc(OCC)cc3)ccc2CO)CC1	i	?	i	i	?	nt
O=C(c1ccc(Br)o1)N1CCN(Cc2ccccc2Cl)CC1	?	?	i	nt	?	12µM
N#Cc1cnc(NOCc2ccc(Cl)cc2)nc1	i	i	i	i	i	i
Cc1oc(-c2ccc(Cl)cc2)nc1CN1CCC(C(=O)NCCCN2CCCC(C)C2)CC1 (centres undefined)	i	i	i	i	i	2.08µM
CSc1ncc(CN2CCCC(C(=O)c3ccccc3SC)C2)cn1 (centres undefined)	i	i	i	i	i	i
Cc1c(C(=O)N2CCC(Cc3ccccc3)CC2)cccc1[N+](=O)[O-]	i	i	i	i	i	i
Cc1ccc2cc(CN(Cc3ccco3)S(=O)(=O)c3c(C)ccc4nsnc34)c(=O)[nH]c2c1	8.91µM	i	i	i	i	?
COc1ccc(-c2nc(CS(=O)CC(=O)NC3CCCCC3)c(C)o2)cc1OC (centres undefined)	35µM	i	i	i	?	?
COc1cc(CNc2ccc3[nH]c(=O)[nH]c3c2)ccc1OCC(=O)NC(C)(C)C	i	?	i	i	nt	i
COc1ccc(S(=O)(=O)N2CCC(C(=O)N3CCN(c4ccccc4OC)CC3)CC2)cc1	i	i	i	i	i	13.1µM
CC(C)Cn1c(SCC(=O)N2CCc3ccccc3C2)nc2cc(Cl)ccc2c1=O	i	?	i	i	4.7µM	?
Cc1oc(-c2ccc(Cl)cc2)nc1CN1CCCC(C(=O)NCCCN2CCOCC2)C1 (centres undefined)	79.4µM	i	i	i	i	?
Cc1ccc(S(=O)(=O)/N=C2/NC(=O)/C(=C/c3ccc(Br)o3)S2)cc1	22µM	?	i	i	i	i
CS(=O)(=O)c1ncc(N(Cc2ccco2)Cc2cccs2)c(C(=O)Nc2ccccc2F)n1	i	i	nt	nt	nt	nt
Cn1c(=O)oc2cc(S(=O)(=O)N3CCC(C(=O)N4CC=C(c5ccccc5)CC4)CC3)ccc21	i	?	i	i	?	nt
CCOc1ncccc1C(=O)OCC(=O)NCCCc1ccccc1	nt	nt	i	i	nt	nt
COc1ccc(C(=O)C2CCCN(Cc3ccccn3)C2)c(OC)c1 (centres undefined)	i	i	i	i	i	?
CN1C[C@H](CO)C=C2c3cccc4[nH]cc(c34)C[C@H]21	11.2µM	i	i	i	?	?
Cc1ccc(Nc2c(-c3ccccc3O)nc3cnccn23)cc1	i	i	i	i	i	5.9µM
SMILES	Sm TGR block	AmpC detergent	AmpC inh no detg	SARS PLP yeast	Pf growth 96h	Pf growth 48h
CCN(CC)S(=O)(=O)c1ccc(N/N=C/c2ccc(O)cc2)nc1	i	i	i	i	?	i
O=C(O)c1ccccc1-c1ccccc1C(=O)Nc1cccc(O)c1	i	i	i	i	?	i
COCCSc1nc(N)c(NC(=O)c2ccco2)c(=O)[nH]1	i	i	i	i	i	i
COCCn1c(SCC(=O)Nc2cc(C)on2)nc2cc(Cl)ccc2c1=O	i	?	i	i	?	?
Cn1c(-c2ccccc2)cnc1NCc1cc(Cl)ccc1O	i	?	i	i	i	12µM
Cc1oc(-c2ccccc2)nc1CS(=O)CC(=O)NC1CCCC1 (centres undefined)	7.9µM	i	i	i	?	i
COc1ccc(CNC2=CC(=O)CC(C)(C)C2)cc1	i	i	i	i	?	i
Cc1ccc(-c2nn(CCC#N)cc2C=C(C#N)C#N)cc1	8.9µM	i	i	i	i	i
O=C(Nc1ccncc1)c1cccc(S(=O)(=O)N2CCN(c3ccc(F)cc3)CC2)c1	i	i	i	i	12µM	?
CCc1ccc(/C=C/C(=O)c2c(C)cc(C)[nH]c2=O)cc1	?	?	i	i	i	9.28µM
COc1ccc(/C=N/NC(=O)c2ccncc2)cc1[N+](=O)[O-]	i	i	i	i	4.15µM	i
O=C(Nc1cccc(Cl)c1)N(CCCN1CCOCC1)Cc1ccccc1F	i	i	i	i	2.1µM	i
COC(=O)c1cc(S(=O)(=O)N2CCN(c3ccc(F)cc3)CC2)cn1C	i	i	i	i	9.3µM	i
O=C(CSc1nc2ccccc2c(=O)n1-c1ccc(Cl)cc1)N/N=C/C=C/c1ccccc1[N+](=O)[O-]	i	i	i	i	9.3µM	?
O=C(NCc1ccc(F)cc1)C1(S(=O)(=O)c2ccc(Cl)cc2)CC1	i	?	i	i	i	i
Cc1ccc2nc(-c3ccccc3O)c(Nc3ccc4c(c3)OCCO4)n2c1	i	?	i	i	12µM	12µM
CC(C)C(C)(C#N)NC(=O)CSc1nc2scc(-c3ccco3)c2c(=O)n1-c1ccccc1 (centres undefined)	?	?	i	i	?	9.3µM
Cc1nnc2sc(SCc3ccccc3Cl)nn2c1=O	i	i	i	i	?	?
COc1cc(CNc2ccc(O)cc2)cc(Br)c1OCc1ccccc1	i	i	i	i	i	?
Cc1nc2nncn2c(NCc2ccc(Cl)cc2)c1C	i	i	nt	nt	nt	nt
O=C1c2[nH]nc(-c3ccccc3O)c2C(c2ccc(Cl)cc2)N1CCc1ccccc1 (centres undefined)	i	i	nt	nt	nt	nt
